Mtb bLac sens – beta-lactam sensitization of Mtb H37Rv; inhibition, % at 25 µM; 0.27% of 330,000 active; M. tuberculosis H37Rv growth with meropenem, percent inhibition; AID 434955; call rule not given here;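 note: growth measured after seven days incubation then overnight dye step; 0% = bacteria only wells and 100% = bacteria with antibiotic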
RN4220 kill – kills Staphylococcus aureus RN4220 | S. aureus RN4220 growth, OD600, 16 h | inhibition, % (concentration not given with the values) | 0.33% of 330,000 active | AID 1259311; in the data active = inhibition above about 85%;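 note: plate controls were untreated cells for no effect and reference antibiotic for full effect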
Sa ugtP lethal – growth inhibition of S. aureus ugtP deletion strain. S. aureus RN4220 ugtP deletion, OD600 growth, 16 h. growth inhibition, % (test concentration not listed). 0.54% of 330,000 active; in the data active = growth inhibition above about 68%;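 note: plate controls were untreated wells for no effect and antibiotic for full effect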
Mtb hypoxia rep – reduces hypoxia-regulated biosensor signal in M. tuberculosis; AID 1159583; M. tuberculosis hypoxia-regulated fluorescent reporter, fluorescence; fluorescence inhibition, % (no concentration beside the values); 0.1% of 300,000 active; in the data active = fluorescence inhibition mostly above about 23%, no sharp cut-off; inactive = mostly below about 17%
PriA SSB inh – blocks PriA binding to SSB C-terminal tail; inhibition, % at 33 µM; AlphaScreen SSBct-PriA binding, biotinylated peptide; AID 1272365; 0.6% of 430,000 active; in the data active = inhibition mostly above about 37%, no sharp cut-off; inactive = mostly below about 20%;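 note: plate controls were negative control peptide for no effect and reference peptide for full effect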
Active calls of the source: *. Compounds with a hit are over-represented: about 1% of the library has one in this group of screens.

`COc1ccc(CNc2cc([N+](=O)[O-])ccc2OC)cc1` gave Mtb bLac sens 4.9, RN4220 kill 0.7, Sa ugtP lethal 6.9, Mtb hypoxia rep 3.0 and PriA SSB inh -58.4.
Screening O=c1[nH]c(-c2ccccn2)cc2ccccc12 returned Mtb bLac sens 41.5, RN4220 kill 6.0, Sa ugtP lethal 2.1, Mtb hypoxia rep 6.5 and PriA SSB inh -12.6.
Screening CCOC(=O)c1oc2ccc(Br)cc2c1NC(=O)CN1CCN(C)CC1 returned Mtb bLac sens -8.8, RN4220 kill 1.4, Sa ugtP lethal 91.5* and PriA SSB inh -11.5.
For CCN(CC)CCN(C(=O)/C=C/c1cccs1)c1nc2ccc(OC)cc2s1 the results were RN4220 kill 1.4, Sa ugtP lethal 1.7, Mtb hypoxia rep -1.3 and PriA SSB inh 1.6.
`O=[N+]([O-])c1ccc(O)c(/C=N/Nc2nn[nH]n2)c1` gave Mtb bLac sens 5.5.
Screening c1ccc(-c2noc(-c3ccco3)n2)nc1 returned Mtb bLac sens 1.0, RN4220 kill 4.1, Sa ugtP lethal 9.9, Mtb hypoxia rep 5.2 and PriA SSB inh -18.6.
Screening CCCC(=O)OCCNc1cc(Sc2nc3ccccc3[nH]2)c2nonc2c1[N+](=O)[O-] returned Mtb bLac sens 100.0, RN4220 kill 96.5*, Sa ugtP lethal 100.0* and PriA SSB inh -2.5.
For N#Cc1c(-c2ccccc2)c(-c2ccccc2)nn(CC(=O)NNC(=O)Nc2ccc(Cl)c(Cl)c2)c1=O the results were Mtb bLac sens 99.9, RN4220 kill -16.7, Sa ugtP lethal 46.9, Mtb hypoxia rep -9.1 and PriA SSB inh 52.0*.
`NCc1nc(-c2ccccn2)n[nH]1` gave PriA SSB inh 115.5*.
`CN(C)CCCN(C(=O)c1ccc(C(=O)c2ccccc2)cc1)c1nc2cc3c(cc2s1)OCO3` gave Mtb bLac sens 3.4, RN4220 kill -5.9, Sa ugtP lethal -7.7, Mtb hypoxia rep -6.1 and PriA SSB inh 44.0*.
Screening O=C(N/N=C/c1cc(Cl)ccc1O)c1ccccc1Br returned Mtb bLac sens 3.4.
Screening O=C(NCCN1Cc2cc(Cl)ccc2OCC1=O)c1ccno1 returned PriA SSB inh 2.0.
`COCCNC(=O)Nc1cc(OC)cc2cccnc12` gave PriA SSB inh 53.0*.
For CCOC(=O)/C(C#N)=N/Nc1cc2c(cc1[N+](=O)[O-])OCCO2 the results were PriA SSB inh -8.0.
Cc1cc(=O)[nH]c(-n2nc(C)c(CCC(=O)Nc3cc(C)on3)c2C)n1 was read as PriA SSB inh -9.0.
For COc1ccc(Oc2cc(C)c3cccc(C)c3n2)cc1 the results were Mtb bLac sens 0.4, RN4220 kill -5.7, Sa ugtP lethal 95.7* and PriA SSB inh -16.0.
`O=C(CCn1c(=O)oc2ccccc21)Nc1ccc(OC(F)(F)F)cc1` gave PriA SSB inh -12.0.
COc1cc(C(=O)Sc2ccc(Cl)cc2)cc(OC)c1OC was read as Mtb bLac sens 85.3, RN4220 kill 0.9, Sa ugtP lethal 92.9* and PriA SSB inh -9.4.
`O=C(Oc1cccc2cccnc12)c1ccco1` gave Mtb bLac sens 100.1, RN4220 kill 0.5, Sa ugtP lethal 4.7, Mtb hypoxia rep 14.9 and PriA SSB inh 6.2.
`CCOc1ccc(-n2c(SCc3ccc([N+](=O)[O-])cc3)nnc2-c2ccccc2)cc1` gave Mtb bLac sens 6.2, RN4220 kill 58.9, Sa ugtP lethal 85.8*, Mtb hypoxia rep 5.5 and PriA SSB inh 34.9.
Screening CC[N+]1=C(C)C(C)(C)c2cc(C)ccc21 returned Mtb bLac sens -6.4, RN4220 kill 9.1, Sa ugtP lethal 10.1, Mtb hypoxia rep 7.9 and PriA SSB inh 52.3*.
Screening Cc1cccc(CSc2cccc3cccnc23)c1 returned Mtb bLac sens 99.5, RN4220 kill 14.3, Sa ugtP lethal 41.7, Mtb hypoxia rep -68.6 and PriA SSB inh 94.5*.
Screening Cc1[nH]n(-c2ccc(Br)cc2)c(=O)c1C=NNC(=O)c1ccccc1 returned RN4220 kill 94.0*, Sa ugtP lethal 96.6*, Mtb hypoxia rep 3.5 and PriA SSB inh -6.4.
Screening NC(=NN=Cc1ccc2c(c1)OCO2)NN=Cc1ccc2c(c1)OCO2 returned PriA SSB inh -6.9.
Cc1ccc(C(=O)CC(=O)c2cccc(F)c2)c(O)c1 was read as Mtb bLac sens 98.3, RN4220 kill 88.2*, Sa ugtP lethal 94.2*, Mtb hypoxia rep 6.6 and PriA SSB inh 7.5.
`O=C(c1ccc2c(c1)OCCO2)N(CCCn1ccnc1)c1nc2ccc(F)cc2s1` gave PriA SSB inh 37.0*.
